# Source: PubChem BioAssay
# An excerpt weighted towards active compounds, which were near 1.1% of everything screened.
# miR-21 reporter: qHTS Assay for Modulators of miRNAs and/orActivators of miR-21 | 340,000 tested, under 10 active | Potency, µM (highest dose often 38.3 µM), for inactives: top-dose activity change, positive = activation, hits mostly activators | HeLa miR-21 FLuc reporter, luciferase, 48 h | AID 2288, 2010;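 note: % of control where 0% means no effect; miR-21 action dims this reporter so a rising signal means less miR-21 action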
#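 Compounds were titrated across several concentrations (up to approximately 40 uM) and incubated 48 hours with HeLa miR-21-FLuc reporter cells (miR-21 target sequence downstream of FLuc, endogenous miR-21). Readout was firefly luciferase luminescence after lytic detection reagent.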
# TrxR1 inh: qHTS Assay for Inhibitors of Mammalian Selenoprotein Thioredoxin Reductase 1 (TrxR1): qHTS; Thioredoxin reductase 1, cytoplasmic (Rattus norvegicus), O89049; recombinant rTrxR1, NADPH fluorescence consumption, selenite substrate; Potency, µM (series often up to 114 µM), for the others: top-dose activity change, negative = inhibition, hits mostly inhibitors; actives 1% (n = 390,000); AID 588453, 2011; note: potency is the fitted concentration of half-maximal effect; % is set by controls: 0 for no effect and ±100 for the full control effect; nearly all actives have a fitted effect of over 65% in size
# Target sequence (O89049 whole entry, looked up): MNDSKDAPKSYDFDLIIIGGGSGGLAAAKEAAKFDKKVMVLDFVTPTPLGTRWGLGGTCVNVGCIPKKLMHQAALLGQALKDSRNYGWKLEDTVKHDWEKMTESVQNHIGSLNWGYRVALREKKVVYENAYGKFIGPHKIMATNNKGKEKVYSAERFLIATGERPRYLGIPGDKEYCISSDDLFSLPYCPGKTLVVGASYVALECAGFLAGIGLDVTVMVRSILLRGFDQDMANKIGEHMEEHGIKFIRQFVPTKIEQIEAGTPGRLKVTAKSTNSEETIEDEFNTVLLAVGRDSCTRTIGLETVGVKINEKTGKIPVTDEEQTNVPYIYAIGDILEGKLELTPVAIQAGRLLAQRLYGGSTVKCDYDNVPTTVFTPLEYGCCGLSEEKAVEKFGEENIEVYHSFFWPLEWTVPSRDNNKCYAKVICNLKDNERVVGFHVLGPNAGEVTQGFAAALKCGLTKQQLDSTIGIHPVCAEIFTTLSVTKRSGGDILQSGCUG
#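 Rat TrxR1 (90 nM in the dispensed reagent) was pre-reduced with 400 uM NADPH for 5 min at room temperature, then incubated with compound for 15 min. After 400 uM selenite was added, NADPH fluorescence (Ex 340/Em 450 nm) was followed for 8 min.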
# PINK1 expr mod: A Quantitative High throughput Screen to Identify Chemical Modulators of PINK1 Expression; PINK1 immunofluorescence, high-content cytometry, 24 h; Potency, µM (series often up to 76.6 µM), without a hit: at the highest dose activation (PINK1 increase), actives largely listed as activators; actives 0.2% (n = 410,000); AID 624263, 2012; active = well fitted activation curve with a large enough effect; inconclusive = small, poorly fitted or top-dose-only effect; cell line not stated here; note: potency is the fitted concentration of half-maximal effect; % of control where 0% means no effect; nearly all actives have a fitted effect of over 65% in size
#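 Stable cell line treated 24 h with compounds at 5 concentrations (CCCP controls), then fixed and immunostained for PINK1 plus nuclear and cell stains; PINK1 immunofluorescence quantified by laser-scanning microplate cytometry.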
# TrxR1 substrate: qHTS Assay for Substrates of Mammalian Selenoprotein Thioredoxin Reductase 1 (TrxR1): qHTS | Thioredoxin reductase 1, cytoplasmic (Rattus norvegicus), O89049 | purified TrxR1 substrate turnover, NADPH consumption readout | Potency, µM (series often up to 114 µM), for inactives: top-dose activity change, negative = substrate turnover | actives 0.01% (n = 390,000) | AID 588456, 2011; note: potency is the fitted concentration of half-maximal effect; % is set by controls: 0 for no effect and ±100 for the full control effect; nearly all actives have a fitted effect of over 50% in size
#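 Rat TrxR1, dispensed at 90 nM, was prereduced with 400 uM NADPH (final) for 5 min at ~22 deg C, then incubated with compound 15 min before 400 uM selenite. A first-read NADPH fluorescence drop versus no-compound background flagged substrates.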
# GALK inh: qHTS Assay for Inhibitors of Human Galactokinase (GALK); Potency, µM (top dose mostly 57.5 µM), without a hit: at the highest dose activity change, negative = inhibition, hits mostly inhibitors; AID 1868, 2009; actives 0.007% (n = 270,000); P51570; Purified GALK, Kinase-Glo residual ATP luminescence; note: potency is the fitted concentration of half-maximal effect; % is set by controls: 0 for no effect and ±100 for the full control effect
#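 Galactose (100 uM) and ATP (35 uM) were turned over by 5 nM GALK for 1 h at RT. Kinase-Glo Plus then converted the remaining ATP into a luminescent signal.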
# Numbers without * were called inactive; ? = inconclusive; nt = not tested or not shown; ! = not confirmed by another sample; [ ] = dose if it differs, or a comment. Unless noted, calls come from the whole dose curve; as a rule, active = well fitted curve in the direction sought with a large enough effect; inconclusive = small, poorly fitted or top-dose-only effect, or another doubt; inactive = no such curve, though single readings can be large; an effect the other way counts as inactive or inconclusive.
SMILES,miR-21 reporter,TrxR1 inh,PINK1 expr mod,TrxR1 substrate,GALK inh
COc1ccccc1N(C(=O)CCl)c1cn(C(C)=O)c2ccccc12,?,4µM*,-2%,-9%,4%
COc1ccc(-c2cc3c(=O)n(CC(=O)Nc4ccc(Br)c(C)c4)ccn3n2)cc1OC,-7%,13%[57.1 µM],1%,1%[57.1 µM],nt
CC(C)COc1ccc(C(=O)N(Cc2ccc(N(C)C)cc2)Cc2ccco2)cc1,5%,18%,3%,-8%,nt
CCc1c(C)c2cc3c(c(C)c2oc1=O)OCN(CCc1ccc(OC)c(OC)c1)C3,0%,?,-1%,526%,nt
Cc1ccc(NC(=O)c2cc(N3C(=O)C=CC3=O)ccc2N2CCOCC2)cc1,?,0.89µM*,11%,5%[57.1 µM],1%
CCN(C(=O)CSc1nc(-c2ccccc2)no1)c1cccc(C)c1,27%,1%,13µM*,5%,nt
CCN1CCc2c(sc(NC(=S)NC(=O)c3ccccc3)c2C#N)C1,-30%,18µM*,0%,-8%,0%
COc1ccc(C#Cc2c(-c3ccccc3)n(-c3ccccc3)c3ccc(CO)cc23)cc1,nt,35µM*,2%,128%,nt
Cc1ccc(NC(=O)CN(C)C(=O)Cn2ncc(Cl)c(Cl)c2=O)cc1,29%,71µM*,-1%,-9%,0%
NS(=O)(=O)c1ccc(NC(=O)/C=C/c2ccco2)cc1,-8%,18µM*,4%,-14%,-3%
Cc1ccc(NC(=O)CCNC(=O)c2ccccc2Cl)cc1S(=O)(=O)N1CCCCCC1,nt,32%,8%,4%,nt
CC1=CC(=O)C(C(C)C)=C/C1=N/OC(=O)c1cccc([N+](=O)[O-])c1,3%,13µM*,-2%[38.3 µM],7%,0%
O=C(Nc1cc(Cl)ccc1-n1cncn1)c1ccc([N+](=O)[O-])s1,27%,?,5µM*,-5%,-4%
Oc1ccc(CNc2ccc(F)cc2)c2cccnc12,26%,0.63µM*,1%,4%,5%
CCC1CN(CCNC(=O)c2ccc3c(c2)OCCO3)Cc2cc(OC)ccc2O1 (stereo not drawn),nt,nt,1%,nt,nt
COc1ccc(C(NC(=O)/C=C/c2ccco2)c2ccc(OC)c(OC)c2)cc1OC,1%,4.5µM*,-3%,-8%,1%
CCOC(=O)N(C(=O)c1ccccc1)c1ccccc1,nt,10%,nt,1%,nt
COc1cc(N2CCCC2)c(OC)cc1/C=C(/C#N)c1cccc(F)c1,-1%,-7%,17%,-9%,0%
CN(C)c1ccc(/C=C/c2cc[n+](C)c3ccc4ccccc4c23)cc1,nt,15%,4.5µM*,-7%,nt
Cn1nnnc1Sc1ncnc2scc(-c3ccc[nH]3)c12,nt,50µM*,2%,-2%,nt
COc1ccc(N2C(=O)CC(N3CCN(c4ccc(S(C)(=O)=O)cc4)CC3)C2=O)cc1 (stereo not drawn),0%,16µM*,-3%[38.3 µM],9%,1%
CCCCC1=CC2=C(c3ccco3)C(=O)C(C)(OC(=O)c3ccc(OC)cc3)C(=O)C2=CN1Cc1ccccc1 (stereo not drawn),1%,45µM*,3%,-5%,-2%
O=c1[nH]c2ccccc2nc1/C=C(\O)c1cccs1,-42%,4%[57.1 µM],?,-2%[57.1 µM],5%
CCOc1ccc(C(=O)NCc2nc3cccnc3n2Cc2ccc(F)cc2)cc1OCC,-1%,14%[57.1 µM],-1%,-2%[57.1 µM],nt
CCOC(=O)C1CCN(S(=O)(=O)c2ccc(C(C)=O)cc2)CC1,-7%,10%,11µM*,-3%,1%
SMILES,miR-21 reporter,TrxR1 inh,PINK1 expr mod,TrxR1 substrate,GALK inh
COC(=O)N1C(=O)[C@@](c2ccc(OC)cc2)(C(C)C)N1C(=O)OC,6%,28µM*,0%,4%[57.1 µM],nt
COc1ccc(Cl)cc1NC(=O)c1cccc([N+](=O)[O-])c1O,nt,-25%,22µM*,-16%,nt
Cc1ccc(-c2nn(-c3ccccc3)cc2C=C2C(=O)CC(C)(C)CC2=O)cc1,-31%,22µM*,-1%,-7%,2%
CSc1nc(O)c(C(c2cccc([N+](=O)[O-])c2)c2c(O)nc(SC)[nH]c2=O)c(=O)[nH]1,0%,45µM*,1%,-14%,-3%
O=C(Cn1ccnc1)c1ccc(Cl)cc1,0%,?,-1%,-18%,1%
O=C(Nc1c(Cl)cc([N+](=O)[O-])cc1Cl)c1cc(Cl)cc(Cl)c1O,nt,-16%,14µM*,-4%,nt
COc1cc2c(C#N)c(N3CCCC3)nc(N)c2c(N)n1,-1%,-26%[57.1 µM],0%,16µM*!,-8%
COC(=O)[C@@H]1CCCN1C(=O)c1cnn(-c2ncc3c(n2)-c2ccccc2CCC3)c1C1CC1,nt,nt,3%,nt,nt
COc1cc2c(C#N)c(N3CCN(C)CC3)nc(N)c2c(N)n1,0%,nt,nt,nt,-1%
CSC(N)=NCCC[C@H](N)C(=O)O,nt,18%[57.1 µM],nt,6%[57.1 µM],nt
O=C(/C=C/c1ccccc1)Nc1cccnc1Cl,-63%,14%[57.1 µM],-1%,-8%,-3%
COc1ccc2[nH]c(=O)cc(C(=O)O)c2c1,0%,5%[57.1 µM],-1%,53%[57.1 µM],7%
Cc1csc(N/N=C/c2ccc(O)c([N+](=O)[O-])c2)n1,-24%,28µM*,0%,-23%,5%
O=C(Cn1ncc(Cl)c(Cl)c1=O)NCC1CCCCC1,?,35µM*,-1%,-2%,0%
COC(=O)N1C(=O)[C@](c2ccccc2)(C2CCCC2)N1C(=O)OC,3%,?,4%,13%[57.1 µM],nt
O=C(O)c1ccc(N/N=C/C(Br)=C/c2ccccc2)cc1,-31%,32µM*,2%,-15%,1%
O=C(CSc1nnc(-c2ccco2)n1CC1CCCO1)c1ccc(F)cc1 (stereo not drawn),-7%,16µM*,-1%,-1%,1%
CCOc1ccc(C(c2c(O)nc(SC)[nH]c2=O)c2c(O)nc(SC)[nH]c2=O)cc1,nt,28µM*,0%,-1%,nt
O=C(COC(=O)/C=C/c1cccs1)Nc1nc(-c2ccccc2)cs1,-26%,56µM*,5%,1%,0%
CC1=CC(=NOC(=O)c2cccc([N+](=O)[O-])c2)C=C(C)C1=O,-20%,10µM*,?,-1%,0%
O=C(Nc1cccc(S(=O)(=O)N2CCCCC2)c1)c1ccccc1NS(=O)(=O)c1ccc(F)cc1,?,25%,14µM*,26%,-1%
COC(=O)c1ccc(C2C(C#N)=C(N)Oc3cc(O)ccc32)cc1 (stereo not drawn),-2%,18µM*,3%,-3%,-4%
CC1=CC(=O)C(C(C)C)=C/C1=N\OC(=O)c1cccc2nc(C)oc12,2%,-21%,0%,-12%,-3%
